# Assay outcomes: PubChem BioAssay, National Center for Advancing Translational Sciences (NCATS)
# LMNA splice mod: qHTS Assay for Modulators of Lamin A Splicing. 200,000 tested, 0.01% active. Potency, µM (titrated, usually from 46.1 µM), for the others: at the highest dose ratio change, negative = inhibition, usual class: inhibitors. HeLa LMNA splicing GFP/RFP minigene ratio, 48 h; active = well fitted inhibition curve with a large enough effect in the signal ratio, with a control signal flat, not every such curve was filed as active; inconclusive = small, poorly fitted or top-dose-only effect, or effect the other way, or a change in a side signal; the % refers to the signal ratio
#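 Read-out is the ratio of GFP to DsRed2 object intensity, acquired by 488 nm laser-scanning cytometry on HeLa lamin A-EGFP minigene reporter cells. Compound incubation 48 hrs at 37 °C in Opti-MEM with 2% FBS; DMSO 0.5% final.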
# IMPase Li cell: qHTS Assay for Identifying the Cell-Membrane Permeable IMPase Inhibitors: Potentiation with Lithium | 210,000 tested, 0.35% active | Potency, µM (highest dose often 59.4 µM), for inactives: top-dose activity, negative = IMPase inhibition, most hits filed as inhibitors | CHO-M1 cells, IP1 TR-FRET (IP-One), carbachol + lithium | AID 1457, 2008;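 note: IP1 builds up when IMPase is blocked and the TR-FRET signal falls; plate controls were basal vehicle for no effect and high inhibitor control for full effect; nearly all actives have a fitted effect of over 50% in size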
#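 CHO-M1, 2000 cells/well, 16–30 h culture; cpd + low Li+, 30 min 37C; lysis with d2-IP1/Eu-anti-IP1 Ab, 10 min RT; TR-FRET 665/620 ratio and 620 channel; AC50 via Hill.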
# Luc counter: Counterscreen for Luciferase (Kinase-Glo TM) Inhibition. Kinase-Glo luciferase, ATP luminescence, 8 min. Potency, µM (highest dose often 38.3 µM), without a hit: top-dose activity change, negative = inhibition, most hits filed as inhibitors. 200,000 tested, 0.28% active. AID 1379, 2008; note: nearly all actives have a fitted effect of over 60% in size
#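 Inhibition of Kinase-Glo luciferase light generation was assessed at 10 uM ATP in pH 7.2 imidazole buffer, with luminescence measured after eight minutes at ambient temperature.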
# ALDH1A1 block: qHTS Assay for Inhibitors of Aldehyde Dehydrogenase 1 (ALDH1A1); 220,000 tested, 7.3% active; AID 1030, 2008; Purified ALDH1A1, NADH fluorescence, propionaldehyde substrate; Potency, µM (titrated, usually from 75.3 µM), inactives show top-dose activity, negative = inhibition, most hits filed as inhibitors; Aldehyde dehydrogenase 1A1 (Homo sapiens), P00352; active = well fitted inhibition curve with a large enough effect, not every such curve was filed as active; inconclusive = small, poorly fitted or top-dose-only effect, or another doubt; inactive = no such curve, though single readings can be large or run the other way;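 note: plate controls were no enzyme wells and a reference inhibitor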
# Target sequence (P00352 whole entry, looked up): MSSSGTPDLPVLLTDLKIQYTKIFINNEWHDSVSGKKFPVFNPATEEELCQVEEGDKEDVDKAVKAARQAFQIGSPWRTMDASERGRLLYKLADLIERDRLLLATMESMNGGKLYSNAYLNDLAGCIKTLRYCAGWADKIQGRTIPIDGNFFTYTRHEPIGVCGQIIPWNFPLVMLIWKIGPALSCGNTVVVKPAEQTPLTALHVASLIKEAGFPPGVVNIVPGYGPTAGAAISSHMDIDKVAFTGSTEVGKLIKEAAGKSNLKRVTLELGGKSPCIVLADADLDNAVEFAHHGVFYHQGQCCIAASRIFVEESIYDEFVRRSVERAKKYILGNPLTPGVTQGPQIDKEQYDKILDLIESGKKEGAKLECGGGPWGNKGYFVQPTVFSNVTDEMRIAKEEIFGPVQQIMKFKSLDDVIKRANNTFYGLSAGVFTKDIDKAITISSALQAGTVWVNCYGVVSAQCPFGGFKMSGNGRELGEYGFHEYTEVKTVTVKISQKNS
# HPGD inh: qHTS Assay for Inhibitors of HPGD (15-Hydroxyprostaglandin Dehydrogenase); 15-hydroxyprostaglandin dehydrogenase [NAD(+)] (Homo sapiens), P15428; purified HPGD, NADH fluorescence kinetic, PGE2 substrate; Potency, µM, for the others: at the highest dose activity change, negative = inhibition, usual class: inhibitors; 150,000 tested, 4.3% active; active = well fitted inhibition curve with a large enough effect, not every such curve was filed as active; inconclusive = small, poorly fitted or top-dose-only effect, or another doubt; inactive = no such curve, though single readings can be large or run the other way
# Target sequence (P15428 whole entry, looked up): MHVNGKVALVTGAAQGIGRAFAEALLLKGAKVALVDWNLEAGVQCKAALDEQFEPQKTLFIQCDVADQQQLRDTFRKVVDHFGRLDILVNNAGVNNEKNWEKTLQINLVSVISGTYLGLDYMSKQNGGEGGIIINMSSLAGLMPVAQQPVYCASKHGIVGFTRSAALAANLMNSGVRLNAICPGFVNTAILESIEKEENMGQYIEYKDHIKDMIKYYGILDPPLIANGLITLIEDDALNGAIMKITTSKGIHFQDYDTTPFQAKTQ
#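 20 nM HPGD preincubated 15 min at room temperature with compound in 50 mM Tris-HCl pH 8, 0.01% Tween 20. Started with 1 mM NAD+ and 30 uM prostaglandin E2; NADH fluorescence (360/450 nm) read 5 times over 30-s intervals, last minus first.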
# Numbers without * were called inactive; ? = inconclusive; · = no result shown; [ ] = remark or other dose. Shown are actives, neighbours in structure and some others; about 9% of the full set was active somewhere. Unless noted, calls come from the whole dose curve; as a rule, active = well fitted curve in the direction sought with a large enough effect; inconclusive = small, poorly fitted or top-dose-only effect, or another doubt; inactive = no such curve, though single readings can be large; an effect the other way counts as inactive or inconclusive. Unless noted, % is set by controls: 0 for no effect and ±100 for the full control effect; potency is the fitted concentration of half-maximal effect.
SMILES,LMNA splice mod,IMPase Li cell,Luc counter,ALDH1A1 block,HPGD inh
O=C(COc1ccc2ccccc2c1)NNC(=O)Cc1ccccc1,-16%,?,0%,2%,-6%
Cc1oc(-c2ccc3c(c2)OCCO3)cc1C(=O)NC(CCC(=O)O)C(=O)O (stereo not given),8%,-4%[38.3 µM],-2%,7.9µM*,14µM*
CCO[C@H]1OC(C(=O)N2CCN(Cc3ccccc3)CC2)=C[C@@H](c2ccc(C(F)(F)F)cc2)[C@@H]1CCCO,·,-10%,·,4.5µM*,·
CNC(=S)N1CCN(C(c2ccccc2)c2ccccc2)CC1,?,7%,0%,2µM*,·
CCOc1ccc(C2C(C(=O)O)CCC(=O)N2C2CCCCC2)cc1 (stereo not given),·,-7%,-1%,-1%,·
CN(C)S(=O)(=O)NCCNc1ccc(C(F)(F)F)cc1[N+](=O)[O-],?,1%,1%,8%,·
O=C(Nc1nc(-c2ccncc2)cs1)C1c2ccccc2Oc2ccccc21,?,15%,3%,-6%,-4%
CCN(CC)S(=O)(=O)c1ccc(N=NC2=C(O)CC(C)(C)CC2=O)cc1,?,0%,-3%,2.5µM*,-13%
Nc1ncnc2c1ncn2C[C@@H](O)C(=O)O,·,-10%,-6%[7.66 µM],18%[13.5 µM],-8%
COc1ccc(-c2[nH]ncc2CN(CC2CCC(=O)N2)C(C)C)cc1F (stereo not given),-6%[46 µM],-1%,0%,-4%,·
CS(=O)(=O)N1N=C(c2cccs2)CC1c1ccco1 (stereo not given),·,3%,0%,20µM*,·
C[C@@](N)(/C=C\c1ccccc1)C(=O)O,·,-8%,-2%[7.66 µM],11%[13.5 µM],-6%
O=C(NC(=S)Nc1ccc2c(c1)OCCO2)c1ccccc1,13%,9%[38.3 µM],-6%,22µM*,-16%
CCCc1ccc(Oc2c(-c3ccc(O)c(C)c3O)n[nH]c2C)cc1,?,9%[38.3 µM],3%,1%,-9%
Cc1cccc(NC(=O)CSc2nc3[nH]ncc3c(=O)n2-c2ccccc2)c1,3%,-5%,-7%,4.5µM*,-11%
O=C(CCSc1ccccc1)Nc1nc2c(s1)COc1ccccc1-2,20%,-18%[38.3 µM],-1%,14µM*,-26%
COc1ccc(CNC(=O)Cn2nc3c(cc2=O)CCCC3)cc1,-4%[46 µM],·,·,·,·
COc1cc(SC)ccc1C(=O)N(C)Cc1ccccc1,-3%,1%[38.3 µM],-3%,-3%,?
COc1ccccc1C1=NNC(=NCc2ccccc2)SC1,-9%[46 µM],-3%,-6%,?,·
O=C(CNC(=O)c1ccccc1)N/N=C/c1cc(Br)ccc1O,?,-7%,0%,8%,-10%
COc1cccc2c(=S)c(CCC(C)=O)c(C)[nH]c12,?,10µM*,-2%,?,?
O=C(CN1C(=O)S/C(=C/c2cccnc2)C1=O)N1CCOCC1,?,4%,-2%,?,-8%
Cc1cc(=O)[nH]c(SCc2nc3ccc([N+](=O)[O-])cc3[nH]2)n1,0%,-7%,-1%,?,?
COc1ccc(OCC(=O)N2CCN(C(=O)c3ccco3)CC2)cc1,16%,-23%[38.3 µM],2%,10µM*,-9%
CC(=O)Nc1sc2c(c1CN1CCN(c3ccccn3)CC1)CCCC2,?,9%[38.3 µM],-1%,22µM*,-16%
SMILES,LMNA splice mod,IMPase Li cell,Luc counter,ALDH1A1 block,HPGD inh
CS(=O)(=O)Nc1cccc(-c2nc(-n3ccnc3)c3ccccc3n2)c1,?,-4%,·,4%,·
CS(=O)(=O)Nc1ccc(C(=O)N2CCCCC2)cc1,-16%,-3%[38.3 µM],-3%,?,14µM*
CCOC(=O)c1ccc(NC(=O)C(=O)NCc2ccncc2)cc1,-3%,6%,9%,?,-28%
Nc1cc(-c2ccco2)no1,17%,-10%[38.3 µM],-8%,4.5µM*,-15%
Nc1nc(=S)[nH]c2c1C1(CCCC1)Cc1ccccc1-2,4%,?,-2%,-10%,13µM*
COc1nc(N(c2ccccc2)c2ccccc2)nc(-n2ccnc2)n1,?,21%[38.3 µM],-3%,1.4µM*,-13%
Cc1ccc(SCCC(=O)N2CCOCC2)cc1,-2%,22%[38.3 µM],-1%,8%,-6%
NS(=O)(=O)c1ccc(NC(=O)c2ccccc2Cl)cc1,7%,24%[38.3 µM],1%,-5%,-11%
CC(C)[C@@H]1C(=O)N(S(C)(=O)=O)[C@H]2CCN(C(=O)/C=C\CN3CCCCC3)[C@@H]12,·,12%,1%,6%,5%
Cc1ccc2[nH]c(C)cc(=S)c2c1,·,?,-3%,18µM*,·
Cc1ccc(N2C(=O)/C(=C\c3ccco3)SC2=S)cc1,?,-7%[38.3 µM],-8%,?,?
Cc1cc(C)nc(-n2nc(C)cc2NC(=O)CN2CCCC(C)C2)n1 (stereo not given),16%,12%[38.3 µM],0%,?,-6%
O=C(CCS(=O)(=O)c1ccccc1)NCCS(=O)(=O)c1ccccc1,?,1%,0%,-9%,·
ClC1(Cl)CC1Cn1c(C2CC2)nc2ccccc21 (stereo not given),-1%[46 µM],5%,-1%,10µM*,·
CN(C)CCCNc1nc2sc3c(c2c(=O)n1CCc1ccccc1)CCCCC3,·,·,·,5%,·
Cc1ccccc1S(=O)(=O)Cc1ccc(C(=O)NC(C)c2ccc3c(c2)OCCO3)o1 (stereo not given),-7%,0%[38.3 µM],0%,14µM*,-20%
C/[N+]([O-])=C1\Cc2ccccc2C1=O,2%,-6%[38.3 µM],-3%,3.5µM*,-12%
CCOC(=O)[C@@H](O)Cc1cnc2ccccc2n1,·,4%,-2%[7.66 µM],-14%[13.5 µM],0%
Cc1cccc(N2C(=O)CC(Sc3ccccc3C(=O)O)C2=O)c1 (stereo not given),-10%,10%,0%,5µM*,-12%
CN(C)c1ccc(C(=O)N2CC(=O)N(CCc3ccccc3)C(=O)C2)cc1,12%,17%[38.3 µM],2%,6.3µM*,?
COc1cc(/C=C/C(=O)OCC(=O)c2c(N)n(C)c(=O)n(C)c2=O)ccc1OC(F)F,-6%[46 µM],-5%,-2%,-14%,·
CCOC(=O)c1nn(-c2ccccc2C)c(=O)c2c(N)scc12,-2%[9.22 µM],-2%,-2%,9.5µM*,·
O=S(=O)(NCCSc1nnc(-c2ccco2)n1-c1ccccc1)c1ccccc1,?,1%[38.3 µM],1%,-11%,-9%
COc1cc([N+](=O)[O-])ccc1NC(=O)Cn1ccsc1=N,·,3%,·,8.9µM*,·
Cc1ccc2c(CSc3nc4ccccc4c(=O)n3CCCO)cc(=O)oc2c1C,?,11%[38.3 µM],-1%,13µM*,?
Cc1ncoc1C(=O)N1CCCC(C(=O)c2cccc(C(F)(F)F)c2)C1 (stereo not given),?,17%,4%,-5%,·
